52 molecules from PubChem BioAssay AID463193 (University of Pittsburgh Molecular Library Screening Center, 2010) can be followed below.

The campaign covered roughly 190,000 compounds. About 1,900 (1%) were called active.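 How the source made its calls: active means percentage of spot-positive cells more than 3 SD above its plate mean, without a fluorescence outlier flag or 80% toxicity; inconclusive means no clear call, values can overlap the other calls; inactive means the rest.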 What follows is part of a selection rich in actives, with near analogues and random picks from the rest.

This experiment is described as follows: autophagy modulators in MEF cells, primary screen, imaging, high-content, MEF GFP-LC3 (AID 463193).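 On % cells with GFP-LC3 spots: spot-positive cell cutoff set from DMSO-treated cells.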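 On toxicity: cell loss after 18 h compound exposure.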 Particulars: MEF GFP-LC3 puncta imaging, at 10 µM; % cells with GFP-LC3 spots: stronger effect = higher value; toxicity: measured here: cell loss, nuclei count.
With `CCCOC(=O)c1[nH]c2c(c1C)C(=O)CC(c1cccs1)C2` (centres undefined), the % cells with GFP-LC3 spots was 19% (active) and the toxicity is 63%.

Consider `C=CCNC(=O)CC12CC3CC(C1)CC(CC(=O)NCC=C)(C3)C2`, for which the % cells with GFP-LC3 spots was 23% (inactive) and the toxicity turned out to be 16.8%.

For `O=C(/C=C/c1ccc(F)cc1)Nc1cccc(S(=O)(=O)Nc2cccc(C(F)(F)F)c2)c1`, the % cells with GFP-LC3 spots was 3.21% (inactive) and the toxicity was 11.4%.

For `COc1cccc(CN(C)CC(=O)Nc2sc3c(c2C#N)CCC3)c1`, the % cells with GFP-LC3 spots was 6.72% (inactive) and the toxicity was -31.4%.

As to `COc1ccc(CCn2nnnc2C(c2ccccc2)N2CCN(C)CC2)cc1OC` (centres undefined), the % cells with GFP-LC3 spots was 22.3% (inactive) and the toxicity is -9.31%.

For the molecule `C/C(Cc1ccccc1)=N\NC(=O)CNC(=O)c1cccc(Br)c1`, the % cells with GFP-LC3 spots was 6.35% (inactive) and the toxicity was 7.09%.

Regarding `Cc1cccn2c(=O)c(/C=C3\SC(=S)N(CC(C)C)C3=O)c(NCCCOC(C)C)nc12`, the % cells with GFP-LC3 spots was 83.5% (active) and the toxicity was 1.08%.

As for `COc1ccc(Nc2cc(C)nc(-n3nc(C)cc3C)n2)cc1`, the % cells with GFP-LC3 spots was 1.92% (inactive) and the toxicity was 48.3%.

`COc1ccc(NC(=O)C(=O)NCC(=O)Nc2cccc(C(F)(F)F)c2)cc1`: the % cells with GFP-LC3 spots is 8.9% (active) and the toxicity is 11.1%.

With `COc1ccc(C2c3c(C)nn(-c4ccccc4)c3NC(=O)N2c2ccccc2)cc1` (centres undefined), the % cells with GFP-LC3 spots is 11% (inactive) and the toxicity worked out at 17.6%.

In the case of `COc1ccc(CN(C)Cc2nc3cc(OC)c(OC)cc3c(=O)[nH]2)c(OC)c1`, the % cells with GFP-LC3 spots was 25% (inactive) and the toxicity stood at -8.88%.

As for `CCC(C)(C)NC(=O)C(c1ccccn1)N(C(=O)c1csnn1)c1ccccc1` (centres undefined), the % cells with GFP-LC3 spots was 3.17% (inactive) and the toxicity turned out to be 14.8%.

In the case of `O=C(CN(c1ccccc1)S(=O)(=O)c1ccc(Cl)cc1)Nc1ccccc1C(=O)N1CCCC1`, the % cells with GFP-LC3 spots is 9.32% (inactive) and the toxicity is 0.638%.

For `COc1ccc(C2CC(c3ccc(Cl)cc3Cl)Nc3nc(N)nn32)cc1OC` (centres undefined), the % cells with GFP-LC3 spots was 14.3% (active) and the toxicity came out at 1.79%.

In the case of `O=C(Cc1cccc2ccccc12)Nc1ccc2oc(-c3ccccc3)nc2c1`, the % cells with GFP-LC3 spots was 7.49% (inactive) and the toxicity was 12.1%.

Consider `Cc1nonc1NC(=O)CSc1nc2ccccc2cc1C#N`, for which the % cells with GFP-LC3 spots was 0.583% (inactive) and the toxicity amounted to -8.81%.

`CC(C)(C)NC(=O)CN(C(=O)c1ccc(Cl)nc1)c1cccc2ccccc12`: the % cells with GFP-LC3 spots was 0.133% (inactive) and the toxicity amounted to -8.05%.

On to `CC(=O)N/C(=C/c1ccc(Cl)cc1)C(=O)NCCc1c[nH]c2ccccc12`, for which the % cells with GFP-LC3 spots was 1.94% (inactive) and the toxicity was found to be -16.7%.

For `Cc1nn(CC(=O)Nc2ccc(C#N)cc2)c(C)c1[N+](=O)[O-]`, the % cells with GFP-LC3 spots was 2.1% (inactive) and the toxicity is 9.5%.

For the molecule `COc1ccc(OC)c(S(=O)(=O)NCCC(C)C)c1`, the % cells with GFP-LC3 spots was 7.62% (inactive) and the toxicity is 7.42%.

Consider `CCOc1ccc(N(CC(=O)NCCc2ccc(OC)cc2)S(C)(=O)=O)cc1`, for which the % cells with GFP-LC3 spots is 1.57% (inactive) and the toxicity is -14.4%.

Consider `O=C(NC(Nc1nc2ccc([N+](=O)[O-])cc2s1)(C(F)(F)F)C(F)(F)F)c1ccccc1`, for which the % cells with GFP-LC3 spots is 31.8% (active) and the toxicity was found to be 57.9%.

With `COc1ccc(Oc2coc3cc(OC(=O)c4cncc(Br)c4)ccc3c2=O)cc1`, the % cells with GFP-LC3 spots is 25.7% (active) and the toxicity came to -11.8%.

As for `O=C(OCC1O[C@@H](OC(=O)c2cc(O)c(O)c(O)c2)[C@@H](OC(=O)c2cc(O)c(O)c(O)c2)[C@@H](OC(=O)c2cc(O)c(O)c(O)c2)[C@@H]1OC(=O)c1cc(O)c(O)c(O)c1)c1cc(O)c(O)c(O)c1` (some centres undefined), the % cells with GFP-LC3 spots was 0.427% (inactive) and the toxicity is -40.5%.

For the molecule `Cc1cccc(C(=O)N2CCc3c([nH]c4ccccc34)C2CC(C)C)n1` (centres undefined), the % cells with GFP-LC3 spots is 11% (inactive) and the toxicity was -2.26%.

As to `Cc1cn(C)c(=O)n(C)c1=O`, the % cells with GFP-LC3 spots is 8.58% (inactive) and the toxicity was 10.3%.

Turning to `CCOc1ccc2c(c1)cc(CN(C(=O)CC)C1CCCCC1)c1nnnn12`, the % cells with GFP-LC3 spots was 5.66% (inactive) and the toxicity was determined as 13.7%.

Turning to `Cc1cc(C)c2[nH]c(=O)c(C(c3nnnn3Cc3ccc4c(c3)OCO4)N3CCCC3)cc2c1` (centres undefined), the % cells with GFP-LC3 spots was 21.2% (inactive) and the toxicity was 8.95%.

`CCSc1nc(C)nc2c1oc1ccccc12`: the % cells with GFP-LC3 spots was 7.02% (inactive) and the toxicity was 8.62%.

As for `O=C(CCN1C(=O)C2C3C=CC(C3)C2C1=O)Oc1ccc2ccccc2c1` (centres undefined), the % cells with GFP-LC3 spots was 11.3% (inactive) and the toxicity amounted to 19.4%.

As for `COc1ccc(NC(=O)Cn2c(=O)n(Cc3ccco3)c(=O)c3ccccc32)cc1`, the % cells with GFP-LC3 spots is 3.23% (inactive) and the toxicity was -0.177%.

On to `Cc1ccc(NC(=O)c2oc(=O)c3ccccc3c2-c2ccccc2)c(C)c1`, for which the % cells with GFP-LC3 spots is 6.34% (inactive) and the toxicity was -1.17%.

`COc1ccc(NC(=O)C(Br)C(C)C)cc1` (centres undefined): the % cells with GFP-LC3 spots is 14.9% (inactive) and the toxicity was 8.32%.

Regarding `COc1ccc(N=Cc2c(O)[nH]c3ccccc23)cc1OC`, the % cells with GFP-LC3 spots was 20.4% (inactive) and the toxicity is 0.85%.

For the molecule `COc1ccc(C(=O)NNc2cc(C)nc(NNC(=O)c3ccc(OC)cc3)n2)cc1`, the % cells with GFP-LC3 spots is 0% (inactive) and the toxicity is -3.42%.

Take `c1cc(-n2cnnn2)ccc1NC1=NCCC1`: the % cells with GFP-LC3 spots was 12.1% (active) and the toxicity was -6.55%.

On to `c1ccc(C2c3[nH]c4ccccc4c3CCN2Cc2cccn2-c2cccnc2)nc1` (centres undefined), for which the % cells with GFP-LC3 spots was 1.12% (inactive) and the toxicity is -2.12%.

As for `O=C1/C(=C\c2ccsc2)NC(=S)N1c1ccccc1`, the % cells with GFP-LC3 spots was 0.432% (inactive) and the toxicity was 4.12%.

In the case of `CNS(=O)(=O)c1ccc(NC(=O)C2CC(=O)N(c3ccc(Cl)cc3)C2)cc1` (centres undefined), the % cells with GFP-LC3 spots is 8.63% (inactive) and the toxicity stood at -13.2%.

For `Cc1cc(C)n(-c2cc(Oc3ccccc3)ncn2)n1`, the % cells with GFP-LC3 spots is 4.54% (inactive) and the toxicity was -5.5%.

On to `CCN(CC)C(=O)CSc1nnc(C2CCCCC2)o1`, for which the % cells with GFP-LC3 spots was 4.79% (inactive) and the toxicity was -0.426%.

Turning to `CC1=NN(C(=O)CCCc2ccccc2)C(O)(C(F)(F)F)C1` (centres undefined), the % cells with GFP-LC3 spots was 4.12% (active) and the toxicity is 3.92%.

`CC(=O)c1ccc(Oc2cc(C)nc(-n3nc(C)cc3C)n2)cc1`: the % cells with GFP-LC3 spots was 22.7% (active) and the toxicity was 52.9%.

Take `O=C1Nc2ccccc2C12Nc1ccccc1S2` (centres undefined): the % cells with GFP-LC3 spots is 6.3% (inactive) and the toxicity is -0.645%.

For the molecule `CCC1CCc2c(sc(NC(C)=O)c2C#N)C1` (centres undefined), the % cells with GFP-LC3 spots was 6.62% (inactive) and the toxicity is -8.42%.

As for `CC/C(=N/Nc1ccccc1)c1cnnc(SC)n1`, the % cells with GFP-LC3 spots is 1.72% (inactive) and the toxicity worked out at -12.6%.

For `CCN(CC)S(=O)(=O)c1cc([N+](=O)[O-])ccc1NNC(=O)Nc1ccccc1`, the % cells with GFP-LC3 spots was 2.34% (inactive) and the toxicity is -10.5%.

For the molecule `COCCNc1nc2nonc2nc1N(C)Cc1ccc(C)cc1`, the % cells with GFP-LC3 spots is 1.24% (inactive) and the toxicity stood at -31.9%.

With `CCOC(=O)c1cc(NC(=O)c2ccc(Cl)cc2)c(=O)oc1-c1ccccc1`, the % cells with GFP-LC3 spots was 15.9% (active) and the toxicity was determined as -0.561%.

For the molecule `O=C(/C=C/c1cn(-c2ccccc2)nc1-c1ccc2c(c1)OCCO2)NCCCN1CCOCC1`, the % cells with GFP-LC3 spots was 1.77% (inactive) and the toxicity stood at -8.43%.

As to `CCCCn1c(N)c(N2CCOCC2)c(=O)n(CC(=O)NCCc2ccccc2)c1=O`, the % cells with GFP-LC3 spots was 1.7% (inactive) and the toxicity came to 10.6%.

On to `CCn1nc(C)c(/C=N/NC(=O)Cc2ccc(Cl)cc2)c1C`, for which the % cells with GFP-LC3 spots is 4.23% (inactive) and the toxicity was 8.44%.
